CHO-K1 Ca PAM: nonselective calcium activators in parental CHO-K1 cells, primary screen, counter-screen for M1 PAM project, cell-based, Fluo-8 calcium fluorescence, full deck, 1536-well; activation, % at 3 µM; 0.02% of 360,000 active; ATP EC20; 0% at ATP EC20, 100% at ATP max;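 active = activation above the run cutoff, the mean activation of all test compounds plus 3 SD, cut at about 40% in these data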;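 also: peak over basal fluorescence ratio in a 140 s read after ATP addition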
M1 PAM: human M1 muscarinic receptor positive allosteric modulators, primary screen, CHO-K1 cells, Fluo-8 calcium fluorescence, 1536-well; CHO-K1 hM1, ACh EC20; 0% = ACh EC20, 100% = maximal ACh; activation, % at 3 µM; 0.088% of 360,000 active; AID 588819, 2011; in the data active = activation above about 19%, passing the limit was not always enough
Target sequence (P11229 whole entry, looked up): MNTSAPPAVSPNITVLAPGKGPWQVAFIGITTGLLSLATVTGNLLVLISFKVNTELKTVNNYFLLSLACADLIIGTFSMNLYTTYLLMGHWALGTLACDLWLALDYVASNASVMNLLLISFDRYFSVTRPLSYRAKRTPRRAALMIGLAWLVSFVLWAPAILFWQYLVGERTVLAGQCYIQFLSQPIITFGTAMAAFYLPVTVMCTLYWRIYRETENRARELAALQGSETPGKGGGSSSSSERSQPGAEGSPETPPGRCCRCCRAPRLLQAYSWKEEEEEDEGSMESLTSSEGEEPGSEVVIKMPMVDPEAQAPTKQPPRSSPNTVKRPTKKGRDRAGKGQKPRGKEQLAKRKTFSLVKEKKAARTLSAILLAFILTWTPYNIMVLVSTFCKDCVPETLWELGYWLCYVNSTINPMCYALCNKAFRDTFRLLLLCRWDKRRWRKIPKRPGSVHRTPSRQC
CHO-K1 Ca ag: counter-screen for M1 agonists: effect in parental CHO-K1 cells; Fluo-8 calcium fluorescence; scaled to maximal ATP response, vehicle zero; activation, % at 3 µM; 0.48% of 360,000 active; in the data active = activation above about 15%;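 also: untransfected CHO-K1 host cells lacking M1 receptor as counterscreen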
CHRM1 antagonist: human M1 muscarinic receptor antagonists, primary screen, CHO-K1 cells, Fluo-8 calcium fluorescence, 1536-well; CHO-K1 hM1, ACh EC80 antagonist; inhibition, % at 3 µM; 1.3% of 360,000 active; AID 588852, 2011;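 active = percent inhibition above its own plate's cutoff, namely the mean of that plate's compound wells plus 3 SD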;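 also: peak over basal fluorescence ratio during 140 s after agonist addition; 0% = ACh EC80 plus DMSO and 100% = DMSO alone without agonist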
M1 ag: human M1 muscarinic receptor agonists, primary screen, Fluo-8 calcium fluorescence, CHO-K1 cells, HTS | CHO-K1 hM1, agonist mode; 0% DMSO, 100% acetylcholine EC100 | Muscarinic acetylcholine receptor M1 (Homo sapiens), P11229 | activation, % at 3 µM | 0.33% of 360,000 active;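 active = activation above the run's mean compound activation plus 3 SD, cut at about 16% in these data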;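 also: peak over basal fluorescence ratio within a 140 s kinetic read after compound addition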
CHO-K1 Ca antag: M1 antagonist counterscreen hit in parental CHO-K1 cells. ATP-induced calcium, Fluo-8 fluorescence. inhibition, % at 3 µM. 0.6% of 360,000 active;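 active = inhibition above a per-plate cutoff, the plate's mean sample inhibition plus 3 SD, cut at about 24% in these data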;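 also: 0% = DMSO plus EC80 ATP and 100% = DMSO alone without ATP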
* marks the source's active call; other numbers are inactive results; . = no result shown. Most compounds without a hit are left out; they make up all but 2.4% or so of the library.

SMILES | CHO-K1 Ca PAM | M1 PAM | CHO-K1 Ca ag | CHRM1 antagonist | M1 ag | CHO-K1 Ca antag
O=C(COC(=O)COc1ccccc1)NCc1ccccc1 | 6.5 | 7.2 | 18.9* | -9.0 | -4.5 | 5.3
CCOc1ccc(C2C(C#N)=C(N)Oc3cc(C)n(Cc4ccco4)c(=O)c32)cc1OC (stereo not drawn) | -3.3 | 6.1 | -0.1 | -5.1 | -1.4 | 4.8
CC(C)(C)CC(=O)Nc1cc(S(=O)(=O)N2CCOCC2)ccc1N1CCCC1 | 15.8 | 4.8 | 0.4 | -24.6 | -3.4 | -21.2
COc1cccc(NC(=O)CN2C(=O)CSc3ccc(S(=O)(=O)N4CCCCC4)cc32)c1 | 14.6 | -2.6 | 1.3 | -2.2 | -4.2 | -19.2
CCN(CC)CCCn1c(C)cc2c(c1=O)C(c1cc(OC)c(OC)cc1OC)C(C#N)=C(N)O2 (stereo not drawn) | 17.8 | -11.4 | 1.5 | 24.9 | -4.9 | -3.3
CCOC(=O)c1cc(CC)sc1NC(=O)c1ccc(N2C(=O)CCC2=O)cc1 | 17.9 | 6.5 | 0.3 | -11.8 | -0.7 | -24.3
CC(C)(C)OC(=O)n1cc(/C=N/NC(=O)c2ccco2)c2ccccc21 | 2.8 | 7.1 | 0.6 | -7.8 | -0.5 | 1.0
CCN(CC)CCCNC(=O)CNC(=O)c1nn(-c2ccc(OC)cc2)c(=O)c2ccccc12 | 9.9 | -12.9 | 0.0 | 45.2* | -4.4 | -5.9
O=C1CC(N2CCN(C/C=C/c3ccccc3)CC2)C(=O)N1Cc1cccs1 (stereo not drawn) | 16.2 | -24.2 | 1.6 | 87.3* | -8.2 | -19.6
COc1ccc(Nc2ccnc3ccccc23)cc1 | 9.7 | -0.2 | 0.4 | -8.9 | 25.2* | -9.0
O=c1[nH]c2ccc(S(=O)(=O)N3CCC(Cc4ccccc4)CC3)cc2o1 | -6.9 | -11.4 | 0.8 | 25.8 | -4.5 | 23.9*
CC(=O)N(C)c1ccc(NC(=O)Nc2ccccc2C)cc1 | 10.3 | -0.6 | 0.7 | -1.9 | -2.3 | -13.1
CC1Cc2cc(S(=O)(=O)N3CCC(C(=O)N4CCN(c5ccccc5F)CC4)CC3)ccc2N1C(=O)C1CC1 (stereo not drawn) | -29.9 | -7.3 | 10.5 | 22.2 | 4.7 | 29.1*
COC(=O)Nc1ccc(S(=O)(=O)N2CCCC(C(=O)N3CC(C)OC(C)C3)C2)cc1 (stereo not drawn) | 13.3 | 6.6 | 15.5* | 6.1 | -1.4 | 1.0
COc1ccccc1NC(=S)N1CCc2cc(OC)c(OC)cc2C1 | -16.6 | -0.7 | -0.1 | -1.4 | -3.0 | 24.4*
Fc1ccc(CN2CCN(C(c3ccccc3)c3ccccc3)CC2)cc1 | 0.8 | -26.7 | 0.2 | 36.1* | -8.5 | -7.2
CCc1n[nH]c(=S)n1/N=C/c1c(O)ccc2ccccc12 | 7.3 | 21.9 | 0.4 | -27.7 | 3.7 | -1.5
Cc1cccc2sc(N(CCCN(C)C)C(=O)c3ccco3)nc12 | -3.8 | -16.1 | 2.5 | 75.6* | 13.7 | -7.1
CCOC(=O)Nc1ccc2c(c1)N(C(=O)CN(C)C)c1ccccc1S2 | 27.2 | -14.6 | 1.0 | 7.3 | -8.4 | -6.5
CCOc1ccc(-c2nc(CSCC(=O)N3CCN(c4cccc(OC)c4)CC3)c(C)o2)cc1 | -4.4 | -18.8 | 6.5 | 34.7* | -1.5 | 15.2
O=C1NCCN(Cc2ccoc2)C1CC(=O)N(CCO)Cc1ccccc1 (stereo not drawn) | 13.0 | 15.7 | 0.2 | -6.5 | -7.2 | -8.7
CCOC(=O)c1[nH]c(C)c(CN(C(C)=O)c2ccc(OCC)cc2)c1C | 23.6 | -29.2 | 0.7 | 25.6* | -13.7 | -6.4
Cc1ccc(N2CC(=O)N(NC(=O)c3sc4nc(C)cc(C)c4c3N)CC2=O)cc1 | 15.9 | 7.7 | 0.0 | -8.6 | -6.3 | -14.8
COc1ccc([C@H]2CC(=O)C=C(c3ccccc3OC)C2)cc1OC | 6.2 | -10.1 | 4.4 | 14.8 | -2.6 | -8.7
CCN(CCc1ccccc1)c1ccc2c(c1)C1CC2CCN1C(=O)OCc1ccccc1 (stereo not drawn) | 7.6 | 11.3 | 0.3 | -14.9 | -2.0 | -0.9
SMILES | CHO-K1 Ca PAM | M1 PAM | CHO-K1 Ca ag | CHRM1 antagonist | M1 ag | CHO-K1 Ca antag
CSCCC(NS(=O)(=O)c1cccc(C(F)(F)F)c1)C(=O)N(C)Cc1ccc2c(c1)OCCO2 (stereo not drawn) | -14.8 | -14.4 | 5.0 | 37.9* | -1.2 | 11.2
COc1cc(CN2CC(=O)N(c3cccc(Cl)c3C)C2=S)cc(OC)c1OC | 3.4 | -0.3 | 22.8* | 4.3 | 5.6 | 5.8
CCOC(=O)C1CCN(CC(O)COc2ccc(S(=O)(=O)N3CCCC3)cc2[N+](=O)[O-])CC1 (stereo not drawn) | 3.7 | -23.8 | 0.8 | 39.5* | -8.5 | -7.8
CCn1c(SCC(=O)N2CCCC2)nc2c1c(=O)n(C)c(=O)n2C | 6.9 | 9.0 | 0.2 | -14.3 | -6.9 | -16.6
O=c1[nH]nc(Cc2ccc(-c3cccc(Cl)c3)o2)c2ccccc12 | -9.2 | -2.7 | -0.1 | 19.2 | -3.1 | 24.4*
CCCCNC(=O)N1CCN(C/C=C/c2ccccc2)CC1 | -7.2 | -6.6 | -0.2 | 7.4 | -10.9 | 12.9
CC(=O)N1CCc2cc(C(=O)CN3CCN(c4ccccn4)CC3)ccc21 | -8.8 | 7.5 | 0.6 | 14.2 | -1.7 | -0.5
CC[N+](C)(C)CCN(Cc1ccc(Cl)cc1)c1ccccn1 | -4.7 | -13.3 | 0.1 | 80.3* | 15.2 | -2.1
O=C(Cc1ccccc1[N+](=O)[O-])Nc1ccc2c(c1)OCCO2 | 18.6 | 3.0 | 0.0 | 10.4 | -9.2 | -5.1
Cn1c(CN2CCN(c3cccc(Cl)c3)CC2)nc2ccccc21 | -3.4 | -14.8 | 0.5 | 26.1* | -6.5 | 0.9
CC(C)C(NC(=O)c1c(F)cccc1F)C(=O)N1CCN(c2ccccc2F)CC1 (stereo not drawn) | 10.9 | 24.9 | -0.1 | -11.7 | -2.4 | 5.6
CCOC(=O)c1cnc2ccccc2c1NCc1ccco1 | 20.3 | -26.5 | 1.8 | 91.8* | -7.6 | -8.5
CCOC(=O)C1CCN(S(=O)(=O)c2ccc(Cl)nc2)CC1 | -7.9 | -8.7 | 0.7 | 28.1* | -4.1 | -5.2
CC(C)C[C@H]1CN([C@@H](Cc2ccc(O)cc2)CN2CCCC2CN2C(=S)NC[C@@H]2Cc2ccccc2)C(=S)N1CC1CCCCC1 (stereo partly drawn) | 15.0 | . | 0.5 | . | . | -23.6
Cc1cc(C)c(CN2CCN(C(=O)Cn3cnc4c(NCc5ccccc5)ncnc43)CC2)c(C)c1 | -10.0 | 0.9 | 1.1 | 0.9 | -0.9 | 25.2*
Nc1ccc2nc3c(=O)n(C4CCCCC4)c(=O)[nH]c3nc2c1 | -12.0 | -15.1 | 95.3* | 29.5 | 99.7* | 29.9*
